One may read the AC50 as the concentration giving half of the maximal activity seen.

The structures appear in SMILES notation. Activity calls are given as the source filed them. The calls were made as follows: active = hit-call score of the fitted dose curve at least 0.9, where 1 is the maximum; inactive = score below 0.9.

Data on three compounds can be found in PubChem BioAssay (EPA / NIEHS).

Read-out in assay [1]: Cyclin Dependent Kinase Inhibitor 1A (CDKN1A), CDKN1A (gene 1026)
As to the kind of experiment: LTEA_HepaRG_CDKN1A: Life Technologies and Expression Analysis (LTEA) Assay for Cyclin Dependent Kinase Inhibitor 1A (CDKN1A) using HepaRG (AID 2283450). Particulars: mRNA level, 48 h; actives raise or lower the signal. The procedure, abridged: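 HepaRG, 48 h dosing, 8-pt half-log series from 100 uM top, 0.5% DMSO vehicle, duplicates. Readout: TaqMan qRT-PCR of CDKN1A transcript, housekeeping-normalized (ACTB, GAPDH, POLR2A). Up/down curve fit relative to DMSO.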

Read-out in assay [2]: Cyclin D1 (CCND1), CCND1 (gene 595)
The experiment in a line: LTEA_HepaRG_CCND1: Life Technologies and Expression Analysis (LTEA) Assay for Cyclin D1 (CCND1) using HepaRG (AID 2283451). Particulars: mRNA level, 48 h; actives raise or lower the signal. The procedure, abridged:
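qRT-PCR (Fluidigm 96.96 array) read-out of transcript level, housekeeping-normalized (ACTB/GAPDH/POLR2A). HepaRG cells, 48 h chemical exposure, 8-point half-log series from 100 uM, 0.5% DMSO vehicle; gain or loss relative to DMSO baseline.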

Read-out in assay [3]: catalase (CAT), CAT (gene 847)
As to the kind of experiment: LTEA_HepaRG_CAT: Life Technologies and Expression Analysis (LTEA) Assay for catalase (CAT) using HepaRG (AID 2283452). Particulars: mRNA level, 48 h; actives raise or lower the signal. The gist of the method:
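Expression of CAT was quantified by TaqMan qRT-PCR with ACTB/GAPDH/POLR2A normalization after 48 h chemical exposure of HepaRG. Eight-point half-log series, top 100 uM, in 0.5% DMSO; gain or loss fitted against vehicle.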

Read-out in assay [4]: flavin-containing dimethylaniline monooxygenases 3 (FMO3), FMO3 (gene 2328)
The experiment in a line: LTEA_HepaRG_FMO3: Life Technologies and Expression Analysis (LTEA) Assay for flavin-containing dimethylaniline monooxygenases 3 (FMO3) using HepaRG (AID 2283453). Particulars: mRNA level, 48 h; actives raise or lower the signal. The gist of the method:
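Eight-point concentration-response in serum-free HepaRG cultures (top 100 uM, 0.5% DMSO, 48 h). Read-out: FMO3 mRNA level normalized to three endogenous control genes, fitted bidirectionally versus vehicle.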

Read-out in assay [5]: Cytochrome P450 (CYP1A1), CYP1A1 (gene 1543)
The experiment in a line: LTEA_HepaRG_CYP1A1: Life Technologies and Expression Analysis (LTEA) Assay for Cytochrome P450 (CYP1A1) using HepaRG (AID 2283454). Particulars: mRNA level, 48 h; actives raise or lower the signal. The procedure, abridged: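 qRT-PCR read-out: CYP1A1 transcript normalized to three housekeeping genes, fitted bidirectionally against 0.5% DMSO vehicle baseline. Human HepaRG cells, 48 h chemical exposure, 8-point half-log series topping at 100 uM.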

Read-out in assay [6]: CFLAR gene, CFLAR (gene 8837)
The experiment in a line: LTEA_HepaRG_CFLAR: Life Technologies and Expression Analysis (LTEA) Assay for CFLAR gene using HepaRG (AID 2283455). Particulars: mRNA level, 48 h; actives raise or lower the signal. The gist of the method: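 Transcript level by qRT-PCR (normalized to ACTB, GAPDH and POLR2A) after 48 h chemical exposure of HepaRG cells, top concentration 100 uM with half-log steps, 0.5% DMSO vehicle, duplicates; fitted bidirectionally against DMSO baseline.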

Read-out in assay [7]: Forkhead box O1 (FOXO1), FOXO1 (gene 2308)
As to the kind of experiment: LTEA_HepaRG_FOXO1: Life Technologies and Expression Analysis (LTEA) Assay for Forkhead box O1 (FOXO1) using HepaRG (AID 2283456). Particulars: mRNA level, 48 h; actives raise or lower the signal. The gist of the method: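 FOXO1 transcript quantified by qRT-PCR after 48 h chemical exposure (top 100 uM, half-log steps, 0.5% DMSO) of HepaRG cells, housekeeping-normalized (ACTB/GAPDH/POLR2A). Changes fitted in both directions relative to vehicle.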

Assay [8] can be described thus: CEETOX_H295R_TESTO: CeeTox H295R High-throughput Steroidogenesis Assay for Testosterone (TESTO) (AID 2283457). Particulars: actives raise or lower the signal. The procedure, abridged:
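Readout: testosterone quantified by HPLC-MS/MS (C18, ESI positive) after MTBE liquid-liquid extraction of culture medium. Cells were H295R, 48 h chemical exposure per OECD 456 with modifications. Gain or loss of signal fitted relative to DMSO.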

Read-out in assay [9]: growth arrest and DNA damage 45 (GADD45A), GADD45A (gene 1647)
The experiment in a line: LTEA_HepaRG_GADD45A: Life Technologies and Expression Analysis (LTEA) Assay for growth arrest and DNA damage 45 (GADD45A) using HepaRG (AID 2283458). Particulars: mRNA level, 48 h; actives raise or lower the signal. The gist of the method: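 HepaRG, 48 h exposure, 8 conc. (top 100 uM, half-log steps), 0.5% DMSO vehicle, duplicates. Read-out: qRT-PCR mRNA level, housekeeping-normalized (ACTB/GAPDH/POLR2A). Curves fit bidirectionally vs DMSO baseline.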

Read-out in assay [10]: ABC Transporter (ABCB1), ABCB1 (gene 5243)
As to the kind of experiment: LTEA_HepaRG_ABCB1: Life Technologies and Expression Analysis (LTEA) Assay for ABC Transporter (ABCB1) using HepaRG (AID 2283460). Particulars: mRNA level, 48 h; actives raise or lower the signal. The procedure, abridged:
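ABCB1 transcript level measured by TaqMan qRT-PCR against three housekeeping genes after 48 h chemical exposure of differentiated HepaRG cells. Top concentration 100 uM, half-log steps, eight points, 0.5% DMSO vehicle; bidirectional fit relative to DMSO.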

Read-out in assay [11]: ABC Transporter (ABCB11), ABCB11 (gene 8647)
The experiment in a line: LTEA_HepaRG_ABCB11: Life Technologies and Expression Analysis (LTEA) Assay for ABC Transporter (ABCB11) using HepaRG (AID 2283463). Particulars: mRNA level, 48 h; actives raise or lower the signal. The gist of the method:
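ABCB11 transcript levels quantified by TaqMan qRT-PCR against three housekeeping genes after 48 h chemical exposure of HepaRG cultures. Concentrations up to 100 uM in half-log steps, 0.5% DMSO vehicle; both induction and suppression scored.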

Read-out in assay [12]: ABC Transporter (ABCC2), ABCC2 (gene 1244)
As to the kind of experiment: LTEA_HepaRG_ABCC2: Life Technologies and Expression Analysis (LTEA) Assay for ABC Transporter (ABCC2) using HepaRG (AID 2283464). Particulars: mRNA level, 48 h; actives raise or lower the signal. The procedure, abridged: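 qRT-PCR (TaqMan, Fluidigm array) read-out of ABCC2 mRNA, normalized to three housekeeping genes. Differentiated HepaRG cells were treated 48 h in serum-free induction medium with 8-point half-log series from 100 uM in 0.5% DMSO; curves fitted bidirectionally relative to DMSO.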

Read-out in assay [13]: Broad substrate specificity ATP-binding cassette transporter ABCG2 (Homo sapiens) (UniProt Q9UNQ0)
As to the kind of experiment: LTEA_HepaRG_ABCG2: Life Technologies and Expression Analysis (LTEA) Assay for ABC Transporter (ABCG2) using HepaRG (AID 2283465). Particulars: mRNA level, 48 h; actives raise or lower the signal. The gist of the method: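 ABCG2 transcript was quantified by TaqMan qRT-PCR against three housekeeping genes in HepaRG cells. Cells were treated in duplicate for 48 h across an 8-point half-log series up to 100 uM, with 0.5% DMSO vehicle. Gain or loss versus DMSO was fit.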

Read-out in assay [14]: ATP-citrate lyase (ACLY), ACLY (gene 47)
As to the kind of experiment: LTEA_HepaRG_ACLY: Life Technologies and Expression Analysis (LTEA) Assay for ATP-citrate lyase (ACLY) using HepaRG (AID 2283466). Particulars: mRNA level, 48 h; actives raise or lower the signal. The procedure, abridged: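 ACLY mRNA quantified by qRT-PCR on Fluidigm arrays against three housekeeping genes, after 48 h chemical treatment of HepaRG cells (top concentration 100 uM, half-log steps, 0.5% DMSO vehicle). Up- or down-regulation fitted relative to DMSO.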

Read-out in assay [15]: Alkaline Phosphatase, Placental (ALPP) gene, ALPP (gene 250)
As to the kind of experiment: LTEA_HepaRG_ALPP: Life Technologies and Expression Analysis (LTEA) Assay for Alkaline Phosphatase, Placental (ALPP) gene using HepaRG (AID 2283468). Particulars: mRNA level, 48 h; actives raise or lower the signal. The gist of the method:
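qRT-PCR readout of ALPP mRNA (Fluidigm TaqMan), normalized to ACTB/GAPDH/POLR2A, after 48 h chemical exposure of HepaRG cells; 8-point half-log series, top 100 uM, 0.5% DMSO vehicle. Bidirectional curve fit versus DMSO baseline.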

Read-out in assay [16]: Bcl-2 (BAD) gene, BAD (gene 572)
As to the kind of experiment: LTEA_HepaRG_BAD: Life Technologies and Expression Analysis (LTEA) Assay for Bcl-2 (BAD) gene using HepaRG (AID 2283469). Particulars: mRNA level, 48 h; actives raise or lower the signal. The gist of the method:
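Read-out: qRT-PCR of BAD mRNA, normalized to three housekeeping genes. Human HepaRG cultures got 48 h chemical exposure in 0.5% DMSO, duplicate eight-point half-log series topping at 100 uM. Gain or loss of signal fitted versus DMSO vehicle.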

Read-out in assay [17]: Forkhead box O3 (FOXO3), FOXO3 (gene 2309)
The experiment in a line: LTEA_HepaRG_FOXO3: Life Technologies and Expression Analysis (LTEA) Assay for Forkhead box O3 (FOXO3) using HepaRG (AID 2283459). Particulars: mRNA level, 48 h; actives raise or lower the signal. The gist of the method: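 FOXO3 transcript measured by qRT-PCR (normalized to ACTB, GAPDH, POLR2A) after 48 h exposure of HepaRG cells in serum-free induction medium. Duplicates, eight half-log concentrations up to 100 uM, 0.5% DMSO; gain or loss fitted against DMSO.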

Read-out in assay [18]: growth arrest and DNA damage 45 (GADD45B), GADD45B (gene 4616)
As to the kind of experiment: LTEA_HepaRG_GADD45B: Life Technologies and Expression Analysis (LTEA) Assay for growth arrest and DNA damage 45 (GADD45B) using HepaRG (AID 2283461). Particulars: mRNA level, 48 h; actives raise or lower the signal. The procedure, abridged: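 qRT-PCR read-out (Fluidigm TaqMan, housekeeping-normalized) of mRNA change in human HepaRG cells after 48 h chemical exposure; 8-point curve, top 100 uM, half-log steps, 0.5% DMSO vehicle; gain or loss fitted relative to DMSO baseline.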

Read-out in assay [19]: Peroxisomal acyl-coenzyme A oxidase 1 (ACOX1) gene, ACOX1 (gene 51)
The experiment in a line: LTEA_HepaRG_ACOX1: Life Technologies and Expression Analysis (LTEA) Assay for Peroxisomal acyl-coenzyme A oxidase 1 (ACOX1) gene using HepaRG (AID 2283467). Particulars: mRNA level, 48 h; actives raise or lower the signal. The procedure, abridged: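 ACOX1 transcript levels were quantified by TaqMan qRT-PCR against three housekeeping genes after 48 h chemical exposure of differentiated human HepaRG cells. Exposure used eight half-log steps topping at 100 uM, 0.5% DMSO vehicle, in duplicate. Bidirectional curve fits were made relative to DMSO.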

Chain of Broad substrate specificity ATP-binding cassette transporter ABCG2 (Homo sapiens) (Q9UNQ0 whole entry, looked up): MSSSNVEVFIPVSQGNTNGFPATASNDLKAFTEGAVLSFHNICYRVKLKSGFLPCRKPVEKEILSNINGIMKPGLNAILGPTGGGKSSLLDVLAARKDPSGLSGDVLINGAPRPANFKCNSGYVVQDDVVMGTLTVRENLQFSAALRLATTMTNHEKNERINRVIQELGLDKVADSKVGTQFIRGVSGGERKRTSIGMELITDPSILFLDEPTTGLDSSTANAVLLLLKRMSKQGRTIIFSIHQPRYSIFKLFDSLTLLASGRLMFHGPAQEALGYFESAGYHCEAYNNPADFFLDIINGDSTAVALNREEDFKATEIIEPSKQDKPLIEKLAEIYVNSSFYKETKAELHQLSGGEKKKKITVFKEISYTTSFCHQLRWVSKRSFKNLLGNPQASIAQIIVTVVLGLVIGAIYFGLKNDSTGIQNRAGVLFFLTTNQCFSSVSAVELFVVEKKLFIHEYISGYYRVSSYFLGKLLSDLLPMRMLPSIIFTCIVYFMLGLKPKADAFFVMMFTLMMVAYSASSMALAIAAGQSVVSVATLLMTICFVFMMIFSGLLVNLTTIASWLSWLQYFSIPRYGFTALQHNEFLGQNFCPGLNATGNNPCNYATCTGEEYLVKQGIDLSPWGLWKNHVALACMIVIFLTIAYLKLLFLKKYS

In the case of `CCCCCCCCN(C)CCCCCCCC`, the compound was called inactive in assay [1], in [2], in [3], in [4], in assay [5] and in [6]. The result in assay [7], in assay [8], in [9], in [10], in assay [11] and in assay [12] was inactive. In addition, the compound was called inactive in assay [13], in [14], in assay [15] and in assay [16].

For `CCCCCc1ccc(N)cc1`, the call in [1], in [2], in assay [3], in [4], in assay [6] and in assay [7] was inactive. Moreover, the call in assay [9], in assay [17], in assay [10], in [18], in assay [11] and in assay [12] was inactive. Besides, the compound was classed as inactive in [13], in [14], in assay [15] and in [16]. In addition, in [5], the AC50 was 28.8 µM (active).

On to `O=c1[nH]sc2ccccc12`, for which the result in assay [1], in assay [2], in assay [3], in assay [4], in assay [6] and in assay [7] was inactive. The call in [9], in [17], in assay [10], in [18], in assay [11] and in assay [12] was inactive. For the same compound, the compound was classed as inactive in [13], in assay [14], in assay [19], in assay [15] and in [16]. Further, in assay [5], the AC50 was 64.5 µM (active).
